Compound activity: PubChem, National Center for Advancing Translational Sciences (NCATS)
Hits are enriched below; roughly 2.4% of the tested compounds scored in any of these assays.
Pol beta inh = qHTS Assay for Inhibitors of DNA Polymerase Beta; P06746; Pol beta primer extension/strand displacement, fluorescence kinetic; Potency, µM (titrated, usually from 114 µM), for inactives: at the top dose activity change, negative = inhibition, usual class: inhibitors; 1.3% of 340,000 active; further: on the % scale 0 is the no-effect control and ±100 the full control effect
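Reaction started by 50 nM substrate onto compound-treated Pol beta (10 nM, 15 min preincubation, room temperature); plates read at 0 min and 10 min. Normalized concentration-effect data fitted by four-parameter Hill equation.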
Pol kappa inh-1 = qHTS for Inhibitors of Polymerase Kappa | DNA polymerase kappa (Homo sapiens), Q9UBT6 | purified Pol kappa, fluorescent DNA synthesis assay, 10 min | Potency, µM (top dose mostly 107 µM), inactives show top-dose activity, negative = inhibition, most hits filed as inhibitors | 0.53% of 400,000 active | AID 588579, 2011; further: on the % scale 0 is the no-effect control and ±100 the full control effect
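Pol kappa 10 nM + cpd, 15 min RT; start w/ substrate 50 nM final; fluorescence kinetic read, 0 and 10 min. Neg ctrl: buffer, no enzyme.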
Pol eta inh-1 = qHTS for Inhibitors of Polymerase Eta | DNA polymerase eta (Homo sapiens), Q9Y253 | recombinant Pol eta, fluorescent DNA replication assay | Potency, µM (top dose mostly 114 µM), for inactives: at the highest dose activity change, negative = inhibition, most hits filed as inhibitors | 1.2% of 390,000 active | AID 588591, 2011; further: on the % scale 0 is the no-effect control and ±100 the full control effect
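Pol eta at 10 nM preincubated with compounds 15 min at room temperature; reaction started with fluorescent substrate (50 nM final) and read kinetically at 0 and 10 min.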
POLI inh = qHTS for Inhibitors of Polymerase Iota | AID 588590, 2011 | Pol iota fluorescent replication assay, 10 min | DNA polymerase iota (Homo sapiens), Q9UNA4 | 1% of 390,000 active | Potency, µM (highest dose often 115 µM), without a hit: at the top dose activity, negative = inhibition, hits mostly inhibitors
Target sequence (Q9UNA4 whole entry, looked up): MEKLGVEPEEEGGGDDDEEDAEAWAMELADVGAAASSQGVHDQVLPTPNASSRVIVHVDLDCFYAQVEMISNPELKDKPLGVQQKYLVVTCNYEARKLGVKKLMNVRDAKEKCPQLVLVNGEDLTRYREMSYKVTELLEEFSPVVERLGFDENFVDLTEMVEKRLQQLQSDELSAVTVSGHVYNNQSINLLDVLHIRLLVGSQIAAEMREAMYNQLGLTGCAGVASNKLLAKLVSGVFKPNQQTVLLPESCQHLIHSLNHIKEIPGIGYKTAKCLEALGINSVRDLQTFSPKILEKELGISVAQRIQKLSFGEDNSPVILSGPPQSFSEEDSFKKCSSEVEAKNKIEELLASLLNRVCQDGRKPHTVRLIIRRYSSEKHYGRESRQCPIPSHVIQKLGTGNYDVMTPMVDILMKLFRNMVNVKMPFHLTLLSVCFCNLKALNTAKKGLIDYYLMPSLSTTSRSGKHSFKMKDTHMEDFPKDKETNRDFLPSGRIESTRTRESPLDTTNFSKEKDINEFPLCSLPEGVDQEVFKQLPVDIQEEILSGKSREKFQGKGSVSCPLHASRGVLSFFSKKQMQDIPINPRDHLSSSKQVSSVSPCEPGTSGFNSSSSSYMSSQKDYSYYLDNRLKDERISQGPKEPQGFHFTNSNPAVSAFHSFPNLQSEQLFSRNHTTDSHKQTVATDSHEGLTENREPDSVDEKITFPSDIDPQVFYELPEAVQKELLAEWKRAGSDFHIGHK
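Pol iota at 10 nM preincubated 15 min with compounds at room temperature; reaction started with fluorescent substrate, 50 nM final. Fluorescence read kinetically at 0 and 10 min; buffer-only wells as negative control.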
FEN1 inh = qHTS Assay for the Inhibitors of Human Flap endonuclease 1 (FEN1); P39748; Recombinant FEN1 flap cleavage, fluorescence, 15 min; Potency, µM (top dose mostly 114 µM), inactives show at the top dose activity change, negative = inhibition, hits mostly inhibitors; 0.35% of 390,000 active; AID 588795, 2011; further: on the % scale 0 is the no-effect control and ±100 the full control effect; nearly all actives have a fitted effect of over 65% in size
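With each library titrated from low to high concentration, compounds met 10 nM FEN1 for 15 min at room temperature before 50 nM substrate was added; readings at 0 and 15 min fed four-parameter Hill curve fits.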
WRN helicase inh = qHTS for Inhibitors of WRN Helicase; Bifunctional 3'-5' exonuclease/ATP-dependent helicase WRN (Homo sapiens), Q14191; WRN helicase unwinding, fluorescent forked duplex, kinetic; Potency, µM (titrated, usually from 114 µM), without a hit: at the highest dose activity change, negative = inhibition, usual class: inhibitors; 0.46% of 360,000 active; AID 651768, 2012; further: on the % scale 0 is the no-effect control and ±100 the full control effect; nearly all actives have a fitted effect of over 55% in size
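Screening of the MLSMR collection measured strand separation of a quenched forked DNA duplex (100 nM) by 20 nM WRN with 2 mM ATP, all final. Compounds were preincubated with enzyme 15 min at room temperature.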
Pol kappa inh-2 = qHTS for Inhibitors of Polymerase Kappa: Confirmatory Assay for Cherry-picked Compounds | shares compounds with Pol eta inh-1 | purified Pol-kappa, fluorescent strand-displacement substrate | Potency, µM, usual class: inhibitors | 76% of 920 active | AID 720501, 2013
Pol eta inh-2 = qHTS for Inhibitors of Polymerase Eta: Confirmatory Assay for Cherry-picked Compounds; shares compounds with Pol eta inh-1; Pol eta primer extension, TAMRA/BHQ fluorescence, 10 min; Potency, µM, hits mostly inhibitors; 64% of 2,600 active
The depositor's hits bear a star; ? = inconclusive; nt = not tested or not shown; [ ] = another dose, or the depositor's remark. The call rests on the fitted dose curve; in most records, active means well fitted curve in the direction sought with a large enough effect; inconclusive means small, poorly fitted or top-dose-only effect, or another doubt; inactive means no such curve, though single readings can be large; an effect the other way counts as inactive or inconclusive. Potency means the concentration at half of the fitted maximal effect.

SMILES | Pol beta inh | Pol kappa inh-1 | Pol eta inh-1 | POLI inh | FEN1 inh | WRN helicase inh | Pol eta inh-2 | others
O=C1CCC[C@@H]2CC(Nc3ccccc3)C[C@@H]3CCN1[C@H]23 (some centres undefined) | nt | -5% | nt | 28% | 17% | nt | nt
O=C1CCCC(O)=C1Sc1ccccc1C(=O)O | 10µM* | ? | 8.9µM* | 32µM* | ? | -6%[11.6 µM] | 60*
COc1ccccc1NS(=O)(=O)c1ccc(N/N=C/c2ccccc2OCC(=O)O)c([N+](=O)[O-])c1 | -9% | -20% | ? | ? | ? | -23% | nt
O=C(O)c1cccc(Cn2c(Cl)c(/C=N/NC(=O)c3ccccc3)sc2=O)c1 | 42% | 0% | ? | 8% | 6% | -8% | nt
COC(=O)C/C=N/N=C1/NC(=O)/C(=C/C(=O)O)S1 | 40µM* | 45µM* | 40µM* | 14µM* | 50µM* | -33% | 48*
COc1ccccc1C(CNC(=O)c1ccc(NS(=O)(=O)c2ccc(C(C)=O)cc2)cc1)N1CCCC1 (centres undefined) | nt | ? | 16µM* | 32µM* | -6% | -13%[11.6 µM] | ?
CN(C)c1ccc(/C=C/c2ccnc3c2ccc2ccccc23)cc1 | nt | -6% | nt | 31% | -3% | nt | nt
O=C(CCC(=O)N/N=C/c1ccco1)N/N=C/c1ccco1 | -11% | -4% | -14% | 121% | 2% | -13% | nt
CC(=O)c1ccc(OC(=O)C2CSC3(C)CCC(=O)N23)cc1 (centres undefined) | nt | -35% | 8.9µM* | 18µM* | 41% | -22% | ?
Cc1ccc(CSCC(Nc2ccc(C(=O)O)cc2[N+](=O)[O-])C(=O)O)cc1 (centres undefined) | 27% | -4%[60.1 µM] | -3% | 1% | -1% | -5% | nt
N#C/C(=C\c1ccc(OCc2ccccc2)cc1)C(=O)Nc1ccc(C(=O)O)cc1 | 2% | -6% | -16% | ? | -5% | -4% | nt
C/C(=N\Nc1ccc(Cl)c(C(=O)O)c1)c1cccc2ccccc12 | 28µM* | ? | 7.9µM* | 16µM* | -4% | ? | 27*
COc1ccc(C=NNc2ccc([N+](=O)[O-])cc2S(=O)(=O)Nc2ccccc2C(=O)O)cc1OC | nt | -37% | 35µM* | 36% | ? | ? | ?
O=C(N/N=C/C=C\c1ccco1)c1cccnc1 | 19% | 79µM* | ? | 18µM* | -3% | -30%[57.1 µM] | ?
CN(C)CCCN(C(=O)c1ccc(S(=O)(=O)N(C)C2CCCCC2)cc1)c1nc2ccc(F)cc2s1 | 4% | -10% | -16% | 8% | ? | 1% | nt
O=C(COc1ccc([N+](=O)[O-])cc1)Nc1nnc(-c2cccnc2)s1 | 16µM* | ? | 40µM* | 18µM* | ? | -18%[57.1 µM] | ? | Pol kappa inh-2=47*
CCOC(=O)C1=C(O)/C(=C\c2ccc(CNC(=O)C(=O)Nc3ccccc3)o2)N=C1C | 8.9µM* | ? | 10µM* | 18µM* | -17% | ? | 48* | Pol kappa inh-2=53*
CC1=NOC(=O)/C1=C\c1ccc(-c2ccc(Br)cc2)o1 | 32µM* | -14% | 20µM* | ? | ? | ? | 85*
CS(=O)(=O)Nc1c(O)ccc2c1CCCC2C1=NCCN1 (centres undefined) | nt | -2%[19.4 µM] | nt | nt | nt | nt | nt
Clc1ccc(/C=C\c2nccc3c2[nH]c2ccccc23)cc1 | 29% | 1% | -24% | 95% | 9% | 6% | nt
COc1ccc(C(=O)c2cn(Cc3ccc(F)cc3)c3ccc(C)cc3c2=O)cc1 | -3% | -8% | -19% | -2% | 7% | nt | nt
O=C(NC[C@H]1CCCO1)c1cccc2c1C(=O)c1ccc(-c3ccc(F)cc3OCc3ccccc3)cc1S2(=O)=O | nt | -27% | -8% | -24% | 2% | -10% | nt
CCCn1c(CN2CCN(c3ccc(OC)cc3)CC2)nc2c1c(=O)[nH]c(=O)n2C | 24% | 1% | 1% | 5% | 22% | nt | nt
CC(=O)Nc1ccc(Nc2nc3ccccc3nc2NS(=O)(=O)c2ccc(Cl)c([N+](=O)[O-])c2)cc1 | nt | ? | 22µM* | ? | -25% | ? | ?
CN(C)c1ccc(/C=C2/SC(=O)N(CCN=C3NS(=O)(=O)c4ccccc43)C2=O)cc1 | -1%[57.1 µM] | -13% | ? | 2% | 1% | -28%[57.1 µM] | nt
SMILES | Pol beta inh | Pol kappa inh-1 | Pol eta inh-1 | POLI inh | FEN1 inh | WRN helicase inh | Pol eta inh-2 | others
CNC(CC(=O)O)C(=O)O (centres undefined) | nt | -2%[60.1 µM] | nt | nt | nt | nt | nt
Cc1ccc2c(c1)-c1ccccc1S(=O)(=O)N2 | 7% | 1% | -7% | 14% | 0% | -3% | nt
O=C(Cc1cccs1)Nc1nnc(SCC(=O)NC2CCCCC2)s1 | ? | -31% | ? | ? | 1% | -18% | nt
Cc1nc2ccc(S(=O)(=O)N(CC(=O)Nc3ccc(Cl)cc3)Cc3ccccc3)cc2s1 | 2% | 0% | -2% | -2% | -16% | nt | nt
O=C(O)c1ccc2c(c1)C(=O)N(c1cccc(C(=O)/C=C/c3ccccc3)c1)C2=O | 48% | -12% | 32µM* | ? | ? | ? | 60*
O=C(NCc1ccccc1)c1ccc(CS(=O)(=O)Cc2ccccc2F)o1 | 9% | 0% | -17% | 39% | -6% | -10% | nt
COCCn1c(=O)c(-c2ccc(F)cc2)nc2cnc(N(C)C)nc21 | nt | -5%[60.1 µM] | nt | nt | nt | nt | nt
O=C(O)CC/C(=C\c1ccc(N2CCOCC2)c([N+](=O)[O-])c1)c1nc2ccccc2s1 | 25% | -7% | -9% | 6% | -14% | -3% | nt
N#Cc1c(NC(=O)COC(=O)c2ccc(O)cc2O)sc2c1CCC2 | nt | 79µM* | 20µM* | ? | -12% | -12%[11.6 µM] | ?
Cc1c(C(=O)N2CCCC2)oc2ccc(Br)cc12 | ? | -41% | 50µM* | ? | 9% | -4%[11.6 µM] | ?
O=C(O)/C(=C/c1ccco1)NC(=O)c1ccc(Br)o1 | ? | -44% | ? | ? | -2% | -16% | 60*
CCOC(=O)N1CCc2c(sc3c2c(=O)n(Cc2ccccc2)c(=O)n3Cc2cccc(Cl)c2)C1 | 7% | -6% | -11% | 16% | 14% | nt | nt
